# Measured values as given in PubChem BioAssay (NCI).
# This is part of a sample that, as a whole, favours compounds with a hit. Of some 83,000 tested, about 20% had one in any assay.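 Negative percent growth values reflect cell death: -40 means 40% of the cells present at the start died, and -100 means all died.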 Activity calls are given as the source filed them. Rule for the calls: active = growth percent below 10; inactive = the rest.
# Test system: SF-268 CNS
# Assay: NCI-60 one-dose screen, 48 h (100 = growth as untreated, 0 = no growth, -100 = all killed)
# Details: 10 µM
row,SMILES,growth
1,CN1CCN(c2ccc(C(=O)/C=C/c3ccc(C#N)cc3)cc2)CC1,107% (inactive)
2,Cc1ccc(CSc2nc(-c3ccc(F)cc3)c(C#N)c(=O)[nH]2)cc1,101% (inactive)
3,CCCCCCCCCCCCCCCCCCCC(=O)NCCc1c[nH]c2ccc(OC(=O)NOCCOCCOCCOCCOCCOCCOCCOCCOCCOCCOCCOCCOCCOCCOCCOCCOCCOCCOCCOCCOCCOCCOC)cc12,16.5% (inactive)
4,Cc1ccc(/C(N)=N/c2sc(-c3ccccc3)nc2-c2ccccc2)cc1,79.2% (inactive)

# Test system: SF-295 CNS
# Assay: as above
# Details: 10 µM
row,SMILES,growth
1,O=C(Nc1ccc(I)cc1F)c1cc(-c2ccc(F)cc2F)ccc1O,-37.7% (active)
2,COc1cccc(/C=C2\N=C(C)N(CCc3ccc(S(N)(=O)=O)cc3)C2=O)c1,105% (inactive)
3,CC1=C2C(=C[C@@](C)(COCOCCCl)[C@@H]2O)C(=O)[C@](C)(O)C12CC2,-30.2% (active)
4,Nc1n[nH]c2cccc(C#Cc3cccc(NC(=O)Nc4cc(C(F)(F)F)cc(C(F)(F)F)c4)c3)c12,-75.3% (active)
5,O=C(N=Nc1c(O)[nH]c2ccc(Br)cc12)c1ccc2nc(-c3ccccc3)[nH]c2c1,-81.9% (active)
6,COc1cccc(-c2ccc(/C=N/NC(=O)c3[nH]c4ccc(Br)cc4c3-c3ccccc3)o2)c1,-14.6% (active)
7,COc1cc2c(cc1OC)CN(CCCCOc1cc(O)c3c(=O)cc(-c4ccccc4)oc3c1)CC2,26.2% (inactive)
8,COc1ccc(CCN2C(=O)/C(=C/c3csc(C#N)n3)SC2=S)cc1,77.5% (inactive)
9,N#Cc1c(NC(=O)c2ccc(C(O)(C(F)(F)F)C(F)(F)F)cc2)sc2c1CCC(=O)C2,-97% (active)
10,Cn1cc(-c2cc(N)n3nc(-c4c[nH]c5ccc(Br)cc45)cc3n2)c2cc(Br)cnc21,-86.4% (active)
11,COc1ccccc1[C@H]1C(C(=O)c2ccc(Cl)cc2)C2(N[C@@H]1c1ccccc1)C(=O)Nc1ccccc12 (stereo partly specified),-63.6% (active)
12,CC(=O)Nc1ccc(-c2cn(-c3cccc(C(=O)Nc4cc(C(F)(F)F)cc(C(F)(F)F)c4)c3)nn2)cn1,-89.1% (active)
13,CCCCCCCCCCCCCCCCCCCC(=O)NCCc1c[nH]c2ccc(OC(=O)CCCC(=O)OCCOOCCOOCCOOCCOOCCOOCCOOCCOOCCOOCCOOCCOOCCOOCCOC)cc12,13.3% (inactive)
14,O=C1Nc2ccc(Cl)cc2/C1=C/c1cccc(OCc2ccccn2)c1,-42.4% (active)
15,CN1CCN(Cc2ccc(C(=O)Nc3cccc(Nc4ccc5cc(O)ccc5n4)c3)cc2C(F)(F)F)CC1,-96.9% (active)
16,O=C(O)CCCCCCCCCCN1C(=O)/C(=C/c2cnc(-c3ccc(Cl)cc3)s2)SC1=S,8.83% (active)
17,COc1ccc(NC(=O)Nc2ccc(OCC(=O)N=Nc3c(O)[nH]c4ccc([N+](=O)[O-])cc34)cc2)cc1,100% (inactive)
18,C/C(=C\CC/C=C(\C)CC/C=C(\C)CC[C@@H](O)C(C)(C)O)CC/C=C(\C)CC[C@@H](O)C(C)(C)O,9.52% (active)
19,CCOC(=O)C1NN(c2ccc(S(N)(=O)=O)cc2)c2nc3nc(-c4cccs4)cc(-c4cccs4)c3c(=O)n21 (stereo unspecified),78.5% (inactive)

row,SMILES,growth
1,CN(CCF)c1ccc(/C=C/C(=O)c2ccc(N)cc2O)cc1,80.4% (inactive)
2,C=C1CCC2C3(C)COC(c4c(F)cccc4F)OC3CCC2(C)C1CC(O)C1=CCOC1=O (stereo unspecified),79.4% (inactive)
3,O=C(Nc1cccc(-c2cn(-c3ccc4oc(=O)ccc4c3)nn2)c1)Nc1cc(C(F)(F)F)cc(C(F)(F)F)c1,-45.7% (active)
4,CN1CCCN(Cc2ccc(C(=O)Nc3cccc(Nc4ccc5cc(O)ccc5n4)c3)cc2C(F)(F)F)CC1,-68.5% (active)
5,N#Cc1c(NC(=O)c2ccc(C(F)(F)F)cc2C(F)(F)F)sc2c1CCC(=O)C2,-21.7% (active)
6,O=C(c1ccc(O)cc1)C1[C@H](c2ccccc2Br)[C@@H](c2ccccc2)NC12C(=O)Nc1ccc(Br)cc12 (stereo partly specified),26.6% (inactive)
7,COc1ccc(N2N=C(c3ccc4c(c3)OCCO4)CC2c2cccc(NC(=O)CCCNS(=O)(=O)c3ccc(F)cc3)c2)cc1 (stereo unspecified),65.2% (inactive)
8,C=C1CCC2C3(C)COC(c4ccccc4F)OC3CCC2(C)C1C/C=C1/C(=O)OCC1O (stereo unspecified),-36.1% (active)
9,O=C(Nc1nc2ccc([N+](=O)[O-])cc2s1)Nc1ccccc1I,-25.8% (active)
10,COc1ccc(-c2ccc(/C=N/NC(=O)c3[nH]c4ccc(Br)cc4c3-c3ccccc3)s2)cc1,71.6% (inactive)
11,Brc1ccc(/C=N/Nc2ncnc3sc4c(c23)CCN(Cc2ccccc2)C4)cc1,58.7% (inactive)
12,CC(=O)Nc1ccc(-n2cnc3cc(-c4ccc(O)cc4)ccc32)cc1C,52.8% (inactive)
13,O=C(c1ccc(O)cc1)C1[C@H](c2ccc(Br)cc2)[C@@H](c2ccccc2)NC12C(=O)Nc1ccccc12 (stereo partly specified),29.9% (inactive)
14,Nc1nnc(-c2c[nH]c3ccc(F)cc23)c(-c2c[nH]c3ncccc23)n1,36.6% (inactive)
15,CN1CCN(c2ccc(C(=O)/C=C/c3ccc(C#N)cc3)cc2)CC1,78.2% (inactive)
16,Cc1ccc(CSc2nc(-c3ccc(F)cc3)c(C#N)c(=O)[nH]2)cc1,95.6% (inactive)
17,CCCCCCCCCCCCCCCCCCCC(=O)NCCc1c[nH]c2ccc(OC(=O)NOCCOCCOCCOCCOCCOCCOCCOCCOCCOCCOCCOCCOCCOCCOCCOCCOCCOCCOCCOCCOCCOCCOC)cc12,-28.5% (active)
18,Cc1ccc(/C(N)=N/c2sc(-c3ccccc3)nc2-c2ccccc2)cc1,77.6% (inactive)
